Six compounds from ChEMBL document CHEMBL1961873, “Compounds: GSK PKIS; Assays: Nanosyn kinase panel” (2012) can be followed below.

The target of assay [1] is T1, 3-phosphoinositide-dependent protein kinase 1 (Homo sapiens) (UniProt O15530).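 Also: values are mean inhibition of PDK1.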
T1 sequence (whole entry): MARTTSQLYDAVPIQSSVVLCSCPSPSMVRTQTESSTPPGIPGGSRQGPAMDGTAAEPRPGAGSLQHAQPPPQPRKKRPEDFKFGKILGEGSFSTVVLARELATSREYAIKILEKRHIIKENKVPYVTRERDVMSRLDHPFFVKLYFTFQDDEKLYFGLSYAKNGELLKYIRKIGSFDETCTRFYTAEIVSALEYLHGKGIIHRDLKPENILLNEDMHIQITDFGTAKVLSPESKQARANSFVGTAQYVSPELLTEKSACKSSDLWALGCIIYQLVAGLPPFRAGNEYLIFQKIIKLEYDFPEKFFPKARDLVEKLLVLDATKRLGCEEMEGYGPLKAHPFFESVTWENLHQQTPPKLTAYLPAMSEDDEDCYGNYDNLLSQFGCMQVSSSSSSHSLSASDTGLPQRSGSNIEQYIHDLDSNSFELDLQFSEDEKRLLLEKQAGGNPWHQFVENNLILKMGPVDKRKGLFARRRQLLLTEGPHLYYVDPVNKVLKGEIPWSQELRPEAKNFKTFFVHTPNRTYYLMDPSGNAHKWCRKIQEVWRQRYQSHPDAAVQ
As to conditions: at 0.1 µM.

Assay [2] concerns the target cAMP-dependent protein kinase catalytic subunit alpha (Homo sapiens) (UniProt P17612). The note with it: at 0.1 µM.
Assay [3] has the same target. As to conditions: at 1 µM.
Assay [4] addresses Protein kinase C alpha type (Homo sapiens) (UniProt P17252). As to conditions: at 0.1 µM.
The target is the same in assay [5]. As to conditions: at 1 µM.
In assay [6] the target is Protein kinase C beta type (Homo sapiens) (UniProt P05771). As to conditions: at 0.1 µM.
Protein kinase C beta type (Homo sapiens), sequence (P05771 2-671 limits assumed): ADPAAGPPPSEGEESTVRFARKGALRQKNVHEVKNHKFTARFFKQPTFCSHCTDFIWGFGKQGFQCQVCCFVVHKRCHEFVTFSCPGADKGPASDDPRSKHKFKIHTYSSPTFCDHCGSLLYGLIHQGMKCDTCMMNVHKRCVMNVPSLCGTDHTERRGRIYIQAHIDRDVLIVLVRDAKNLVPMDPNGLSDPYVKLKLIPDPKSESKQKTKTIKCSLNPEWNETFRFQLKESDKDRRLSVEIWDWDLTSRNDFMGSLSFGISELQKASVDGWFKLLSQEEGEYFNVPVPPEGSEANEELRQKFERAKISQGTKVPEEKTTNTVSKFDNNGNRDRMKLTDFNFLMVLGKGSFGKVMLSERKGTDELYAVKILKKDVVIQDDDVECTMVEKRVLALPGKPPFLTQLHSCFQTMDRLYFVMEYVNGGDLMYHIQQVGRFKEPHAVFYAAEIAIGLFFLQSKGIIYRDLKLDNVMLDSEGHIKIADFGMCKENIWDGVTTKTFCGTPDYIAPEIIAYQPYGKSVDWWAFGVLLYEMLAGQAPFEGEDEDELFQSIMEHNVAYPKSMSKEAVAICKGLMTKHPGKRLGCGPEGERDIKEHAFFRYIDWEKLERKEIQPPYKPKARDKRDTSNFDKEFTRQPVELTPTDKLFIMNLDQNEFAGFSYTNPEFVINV
For assay [7] the target is unchanged. The note with it: at 1 µM.
Assay [8] concerns the target Protein kinase C eta type (Homo sapiens) (UniProt P24723). The note with it: at 0.1 µM.
Assay [9] has the same target. As to conditions: at 1 µM.
Assay [10] concerns the target Protein kinase C gamma type (Homo sapiens) (UniProt P05129). The note with it: at 0.1 µM.
Assay [11] shares this target. The note with it: at 1 µM.
Assay [12] concerns the target T2, Protein kinase C iota type (Homo sapiens) (UniProt P41743).
T2 sequence (whole entry): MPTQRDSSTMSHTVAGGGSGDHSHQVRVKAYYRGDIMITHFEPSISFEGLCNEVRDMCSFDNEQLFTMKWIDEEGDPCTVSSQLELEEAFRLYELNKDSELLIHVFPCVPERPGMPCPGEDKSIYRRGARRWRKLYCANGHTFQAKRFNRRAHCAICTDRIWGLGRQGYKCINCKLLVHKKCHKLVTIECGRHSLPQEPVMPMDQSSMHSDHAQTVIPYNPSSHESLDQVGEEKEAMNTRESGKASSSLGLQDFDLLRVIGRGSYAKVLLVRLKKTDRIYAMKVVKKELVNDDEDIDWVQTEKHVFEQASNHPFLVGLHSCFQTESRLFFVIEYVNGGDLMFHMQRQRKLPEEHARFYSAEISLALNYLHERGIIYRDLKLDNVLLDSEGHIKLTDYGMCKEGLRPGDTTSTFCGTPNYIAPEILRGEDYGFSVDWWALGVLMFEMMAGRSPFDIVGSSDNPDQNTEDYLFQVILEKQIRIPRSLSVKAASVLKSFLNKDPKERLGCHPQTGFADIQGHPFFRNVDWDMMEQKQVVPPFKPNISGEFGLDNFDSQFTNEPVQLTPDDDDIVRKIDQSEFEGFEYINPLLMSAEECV
As to conditions: at 0.1 µM.

The target in assay [13] is T2, Protein kinase C iota type (Homo sapiens). The note with it: at 1 µM.
Assay [14] deals with Protein kinase C theta type (Homo sapiens) (UniProt Q04759). The note with it: at 0.1 µM.
Protein kinase C theta type (Homo sapiens), sequence (Q04759 whole entry, looked up): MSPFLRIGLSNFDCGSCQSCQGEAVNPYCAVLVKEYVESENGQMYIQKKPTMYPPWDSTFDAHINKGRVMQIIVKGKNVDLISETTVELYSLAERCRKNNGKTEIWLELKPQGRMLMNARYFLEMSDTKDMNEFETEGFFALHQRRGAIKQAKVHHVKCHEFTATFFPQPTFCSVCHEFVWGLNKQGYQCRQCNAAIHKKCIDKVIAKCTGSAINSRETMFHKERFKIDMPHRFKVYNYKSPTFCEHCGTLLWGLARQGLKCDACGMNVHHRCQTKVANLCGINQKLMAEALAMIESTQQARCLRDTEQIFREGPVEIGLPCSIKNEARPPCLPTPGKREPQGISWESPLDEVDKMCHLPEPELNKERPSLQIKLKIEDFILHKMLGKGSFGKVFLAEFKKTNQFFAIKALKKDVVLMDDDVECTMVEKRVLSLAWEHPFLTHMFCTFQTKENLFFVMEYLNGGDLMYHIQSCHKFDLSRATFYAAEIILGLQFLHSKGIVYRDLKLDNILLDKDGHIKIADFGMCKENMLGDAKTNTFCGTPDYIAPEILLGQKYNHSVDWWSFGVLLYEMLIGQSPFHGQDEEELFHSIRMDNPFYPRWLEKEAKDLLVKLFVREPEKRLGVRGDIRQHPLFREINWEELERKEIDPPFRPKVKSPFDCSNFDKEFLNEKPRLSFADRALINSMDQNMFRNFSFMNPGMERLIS
Assay [15] shares this target. As to conditions: at 1 µM.
Assay [16] addresses Protein kinase C beta type (Homo sapiens) (UniProt P05771). As to conditions: at 0.1 µM. The source holds these as a separate data set.
Assay [17] shares this target. The note with it: at 1 µM. The source holds these as a separate data set.
Assay [18] addresses T3, Serine/threonine-protein kinase D1 (Homo sapiens) (UniProt Q15139).
T3 sequence (whole entry): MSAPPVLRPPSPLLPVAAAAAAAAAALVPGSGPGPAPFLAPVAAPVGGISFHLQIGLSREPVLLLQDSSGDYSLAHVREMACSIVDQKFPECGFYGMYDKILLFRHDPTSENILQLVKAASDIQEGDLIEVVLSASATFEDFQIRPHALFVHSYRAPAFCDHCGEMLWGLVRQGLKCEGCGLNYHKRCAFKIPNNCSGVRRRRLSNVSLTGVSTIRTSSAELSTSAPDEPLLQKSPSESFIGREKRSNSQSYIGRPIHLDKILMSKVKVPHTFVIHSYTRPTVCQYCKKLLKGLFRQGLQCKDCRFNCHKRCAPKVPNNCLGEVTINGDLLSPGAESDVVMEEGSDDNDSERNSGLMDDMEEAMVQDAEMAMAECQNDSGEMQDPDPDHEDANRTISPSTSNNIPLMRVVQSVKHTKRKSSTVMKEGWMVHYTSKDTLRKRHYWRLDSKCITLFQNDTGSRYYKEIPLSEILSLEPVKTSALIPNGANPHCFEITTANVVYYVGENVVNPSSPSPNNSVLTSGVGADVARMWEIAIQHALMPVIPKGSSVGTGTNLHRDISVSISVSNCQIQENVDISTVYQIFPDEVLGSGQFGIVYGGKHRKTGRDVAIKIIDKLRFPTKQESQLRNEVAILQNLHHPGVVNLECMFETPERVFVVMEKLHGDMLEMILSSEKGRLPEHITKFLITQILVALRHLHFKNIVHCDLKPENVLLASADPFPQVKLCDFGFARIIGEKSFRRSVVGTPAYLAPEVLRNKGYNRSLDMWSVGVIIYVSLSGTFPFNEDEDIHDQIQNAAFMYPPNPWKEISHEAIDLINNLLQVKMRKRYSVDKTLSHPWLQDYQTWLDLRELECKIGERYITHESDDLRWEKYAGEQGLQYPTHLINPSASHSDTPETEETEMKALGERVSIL
As to conditions: at 0.1 µM.

Assay [19] deals with T3, Serine/threonine-protein kinase D1 (Homo sapiens). The note with it: at 1 µM.
The target of assay [20] is T4, Serine/threonine-protein kinase D2 (Homo sapiens) (UniProt Q9BZL6).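 Also: reported percent inhibition values are means, part of the GSK PKIS kinase panel screen.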
T4 sequence (whole entry): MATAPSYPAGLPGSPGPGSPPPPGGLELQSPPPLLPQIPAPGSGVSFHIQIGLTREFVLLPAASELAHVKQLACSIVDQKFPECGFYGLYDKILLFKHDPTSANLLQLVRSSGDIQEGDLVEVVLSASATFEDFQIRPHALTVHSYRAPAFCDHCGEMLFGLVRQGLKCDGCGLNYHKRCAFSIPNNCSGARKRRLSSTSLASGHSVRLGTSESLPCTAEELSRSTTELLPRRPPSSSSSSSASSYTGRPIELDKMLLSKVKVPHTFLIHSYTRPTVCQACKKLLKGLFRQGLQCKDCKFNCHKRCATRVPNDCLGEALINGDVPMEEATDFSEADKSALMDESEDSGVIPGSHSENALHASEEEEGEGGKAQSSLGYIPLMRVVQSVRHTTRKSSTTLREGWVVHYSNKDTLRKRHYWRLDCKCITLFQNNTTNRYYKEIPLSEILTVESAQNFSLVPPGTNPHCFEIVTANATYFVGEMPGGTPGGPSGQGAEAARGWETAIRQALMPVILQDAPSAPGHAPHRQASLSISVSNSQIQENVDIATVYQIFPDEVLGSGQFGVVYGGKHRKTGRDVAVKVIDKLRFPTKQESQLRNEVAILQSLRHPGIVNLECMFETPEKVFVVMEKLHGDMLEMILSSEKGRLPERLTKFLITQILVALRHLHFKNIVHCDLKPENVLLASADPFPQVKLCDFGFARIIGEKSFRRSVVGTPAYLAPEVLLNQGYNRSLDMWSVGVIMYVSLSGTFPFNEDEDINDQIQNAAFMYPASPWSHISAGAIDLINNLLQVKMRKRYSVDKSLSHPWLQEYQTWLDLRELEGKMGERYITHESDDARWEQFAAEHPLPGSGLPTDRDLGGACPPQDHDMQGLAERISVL
The note with it: at 0.1 µM.

Protein kinase C eta type (Homo sapiens), sequence (P24723 whole entry): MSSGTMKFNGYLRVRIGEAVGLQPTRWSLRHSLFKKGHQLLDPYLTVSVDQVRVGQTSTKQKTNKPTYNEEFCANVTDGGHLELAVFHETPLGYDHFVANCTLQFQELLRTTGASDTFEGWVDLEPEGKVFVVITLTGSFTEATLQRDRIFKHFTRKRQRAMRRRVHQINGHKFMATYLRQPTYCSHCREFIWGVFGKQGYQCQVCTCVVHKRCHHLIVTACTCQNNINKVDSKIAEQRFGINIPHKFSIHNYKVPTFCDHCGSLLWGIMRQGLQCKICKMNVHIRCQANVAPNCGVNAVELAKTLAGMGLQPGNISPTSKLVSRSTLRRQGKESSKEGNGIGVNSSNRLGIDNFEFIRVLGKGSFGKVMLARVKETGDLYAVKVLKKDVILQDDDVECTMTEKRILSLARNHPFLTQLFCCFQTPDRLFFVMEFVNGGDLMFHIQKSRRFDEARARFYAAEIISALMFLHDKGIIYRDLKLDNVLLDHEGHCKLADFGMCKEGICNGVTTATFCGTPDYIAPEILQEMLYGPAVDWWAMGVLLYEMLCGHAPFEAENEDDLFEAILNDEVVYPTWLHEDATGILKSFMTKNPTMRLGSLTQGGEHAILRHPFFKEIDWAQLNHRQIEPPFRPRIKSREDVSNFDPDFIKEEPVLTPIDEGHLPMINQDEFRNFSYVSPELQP

Consider `COc1ccc(-c2cc(-c3c[nH]nc3-c3ccccn3)ccn2)cc1`, for which the inhibition in assay [1] was found to be 2.34%; in assay [2] it was 2.05%; in assay [3], 3.35%; in assay [4], 0.46%; in assay [5] it was 2.09%; in assay [6], 1.41%. Moreover, the inhibition in assay [7] is 3.92%; in assay [8] it was 4.04%; in [9], 5.03%; in assay [10], 1.23%; in assay [11], 1.71%; in assay [12], 1.68%. Besides, the inhibition in assay [13] was determined as 0.87%; in assay [14] it was 2.82%; in assay [15], 5.05%; in assay [16], 0.62%; in assay [17], 1.96%; in assay [18], 8.14%. The inhibition in assay [19] was determined as 37.8%; in assay [20] it was 9.14%.

With `NS(=O)(=O)c1ccc(Nc2ncc(-c3ccccc3)o2)cc1`, the inhibition was 4.51% in [1]; 1.3% in assay [2]; 3.27% in assay [3]; 0% in [4]; 1.96% in assay [5]; -0.16% in [6]. In addition, the inhibition in assay [7] amounted to 1.54%; in [8], 3.2%; in assay [9], 1.9%; in [10] it was 1.28%; in assay [11], 2.49%; in [12], 2.01%. In addition, the inhibition stood at 1.3% in [13]; 1.68% in assay [14]; 3.14% in assay [15]; 0.96% in assay [16]; 2.07% in assay [17]; 3.47% in assay [18]. The inhibition turned out to be 6.2% in assay [19] and 2.92% in [20].

In the case of `CCCN1CCC(c2ccc(Nc3nc(Nc4cc(F)ccc4C(N)=O)c4cc[nH]c4n3)c(OC)c2)CC1`, the inhibition amounted to 0.96% in assay [1]; 2.33% in assay [2]; 3.51% in assay [3]; 0.66% in [4]; 16.6% in assay [5]; 0.19% in assay [6]. The inhibition in assay [7] is 4.9%; in assay [8] it was 2.99%; in [9] it was 9.93%; in assay [10] it was 3.12%; in assay [11], 29.8%; in [12], 0.78%. Further, the inhibition in assay [13] was determined as 1.12%; in assay [14], 2.2%; in [15] it was 8.87%; in [16] it was 1.54%; in assay [17] it was 6.05%; in assay [18] it was 21.5%. Besides, the inhibition stood at 73.8% in [19] and 18% in assay [20].

Turning to `COc1ccc(CNC(=O)c2ccc(-c3cc(-c4nnc(C)o4)ccc3C)cc2)cc1`, the inhibition in assay [1] worked out at 1.94%; in assay [2], 3.14%; in assay [3] it was 3.15%; in [4], 0.19%; in assay [5] it was 0.76%; in [6] it was 6.66%. Further, the inhibition in assay [7] was 9.43%; in assay [8] it was -0.12%; in assay [9] it was 4.73%; in assay [10] it was 3.1%; in assay [11], 2.05%; in assay [12] it was 2.77%. Also, the inhibition in [13] was determined as 0.76%; in [14], 2.86%; in [15], 5.52%; in assay [16] it was 2.73%; in assay [17], 3.61%; in assay [18], 2.89%. Also, the inhibition in assay [19] is -0.42%; in assay [20] it was 0.8%.

For the compound `COc1ccc(-c2oc3ncnc(N)c3c2-c2ccc(NC(=O)Nc3cc(C(F)(F)F)ccc3F)cc2)cc1`, the inhibition in [1] worked out at 1.13%; in assay [2] it was 3.34%; in assay [3] it was 4.14%; in [4], 0.71%; in [5], 1.62%; in [6], 3.38%. Further, the inhibition in assay [7] was 6.16%; in assay [8] it was 6.58%; in assay [9] it was 5.99%; in assay [10] it was 1.64%; in assay [11] it was 6.08%; in assay [12], 3.51%. The inhibition in [13] stood at 0.63%; in [14] it was 3.51%; in assay [15], 5.06%; in [16] it was 1.71%; in [17], 4.49%; in assay [18] it was 2.73%. The figures for the inhibition in [19] and in assay [20] were 3.09% and 3.37%, respectively.

In the case of `Cc1ccc2c(-c3ccnc(Nc4ccccc4)n3)c(-c3ccc(F)cc3)nn2n1`, the inhibition turned out to be 2.18% in assay [1]; 1.83% in assay [2]; 4.25% in assay [3]; 1.15% in [4]; 11.3% in [5]; 1.13% in assay [6]. Further, the inhibition amounted to 6.49% in assay [7]; 0.7% in [8]; 1.97% in assay [9]; 2.27% in assay [10]; 2.17% in assay [11]; 1.43% in assay [12]. For the same compound, the inhibition in [13] is 3.68%; in assay [14] it was 1.21%; in [15] it was 1.16%; in assay [16], 1.79%; in [17], 12.3%; in assay [18], 10.1%. Also, the inhibition in assay [19] was 70.6%; in assay [20] it was 24.6%.
